Consider twelve compounds from PubChem BioAssay (NCATS).

Results filed as inconclusive are left out. Unmarked numbers belong to inactive results. Calls come from the whole dose curve; as a rule, active = well fitted inhibition curve with a large enough effect; inconclusive = small, poorly fitted or top-dose-only effect; inactive = no such curve, though single readings can be large or run the other way.

This assay addresses Retinaldehyde dehydrogenase 3 (Homo sapiens) (UniProt P47895). Briefly: qHTS for Inhibitors of the Aldehyde Dehydrogenase Family (ALDH1A3) Primary screen (AID 2061315).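 Note: plate controls were DMSO vehicle for no effect and reference inhibitor for full effect.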 As to conditions: ALDH inhibition qHTS; series mostly up to 56 µM; activity change, negative = inhibition: at the top concentration. A general note: qHTS replaces the single test concentration by a dilution series.
Turning to `CC(=O)[C@@H]1CC[C@]2(C(=O)O)CC[C@]3(C)C(CCC4[C@@]5(C)CC[C@H](O)C(C)(C)C5CC[C@]43C)C12` (some centres not stated), the “activity change, negative = inhibition” value is 16.5% [at 28 µM].

For `Cc1nc2ccc(Oc3ccc(F)cc3)cc2c(=O)n1C[C@H]1CCCN(C(C)C)C1`, the “activity change, negative = inhibition” value is -5.74%.

With `COC1OC(OC)C(O)(CCC2(C)C(C)CCC3(C)C2CC(O)C(O)C32CO2)C1O` (configuration not stated), the “activity change, negative = inhibition” value was -14.7% [at 28 µM].

For `COC(=O)C1=CO[C@@H](O[C@@H]2O[C@H](CO)[C@@H](O)[C@H](O)[C@H]2O)[C@@H]2[C@@H](C)[C@@H](OC(=O)/C=C/c3ccccc3)[C@@H](O)[C@H]12`, the “activity change, negative = inhibition” value is -5.42% [at 28 µM].

As to `CC1(C)CCC2(C(=O)O)CCC3(C)C(=CCC4C5(C)CCC(O)C(C)(CO)C5C(O)CC43C)C2C1` (configuration not stated), the “activity change, negative = inhibition” value is -0.46% [at 28 µM].

Turning to `Cc1cnn(-c2ccccc2)c1NC(=O)COCc1ccccc1`, the “activity change, negative = inhibition” value was 1.91%.

On to `CC(=O)c1c(C)cc(O[C@@H]2O[C@H](CO)[C@@H](O)[C@H](O)[C@H]2O)cc1O`, for which the “activity change, negative = inhibition” value is -14%.

As to `COC(=O)N1CCC(n2ncc3c(N4CCOCC4)nc(-c4ccc(NC(=O)Nc5ccc(CO)cc5)cc4)nc32)CC1`, the “activity change, negative = inhibition” value is 9.52%.

Take `COc1c(C)c(OCC=C(C)C)cc2c1COC2=O`: the “activity change, negative = inhibition” value was 5.02%.

Consider `CC1=C2C(=O)C=C(CO[C@@H]3O[C@H](CO)[C@@H](O)[C@H](O)[C@H]3O)[C@@H]2[C@H]2OC(=O)[C@H](C)[C@@H]2CC1`, for which the “activity change, negative = inhibition” value is -3.36% [at 28 µM].

Turning to `C=C(C(=O)O)C1CC(O)C2(C)CCCC(=C)C2C1` (configuration not stated), the “activity change, negative = inhibition” value was 14.6%.

Consider `CC1(C)[C@@H](O)CC[C@]2(C)[C@H]3CC=C4[C@@H]5C[C@](C)(C(=O)O)CC[C@]5(C)CC[C@@]4(C)[C@]3(C)CC[C@@H]12`, for which the “activity change, negative = inhibition” value is 3.76%.
